Most compounds without a hit are left out; they make up all but 6.1% or so of the library.
ATXN2 expr inh – Primary qHTS for Inhibitors of ATXN expression | HEK-293 ATXN2-luciferase reporter, luminescence, 24 h | hit rate 0.72% among 360,000 | Potency, µM (top dose mostly 57 µM), inactives show top-dose activity change, negative = inhibition, actives largely listed as inhibitors | AID 1745845, 2022; also: % is scaled to controls: 0 for no effect and ±100 for the full control effect; nearly all actives have a fitted effect of over 55% in size
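qHTS (up to 57 uM final) was run with 24 h compound exposure of reporter cells at 37 °C. Each well was multiplexed: SteadyGlo luminescence measured ATXN2-luciferase expression after a fluorogenic Gly-Phe-AFC viability readout (25 uM final).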
HepG2 tox – qHTS for Inhibitors of TGF-b: Cytotox Counterscreen. hit rate 0.76% among 410,000. Potency, µM (doses to about 46.1 µM), without a hit: top-dose activity change, negative = cytotoxicity, actives largely listed as cytotoxic. HepG2 CAGA-GFP viability, ATP luminescence, 18 h
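CellTiter-Glo luminescence gave cytotoxicity after 18 hours at 37 degrees C. The cells were HepG2 CAGA-GFP in 1% FBS DMEM, stimulated with 500 pg/mL TGF-beta after compound addition. %Activity was normalised to no-cell wells (complete cell-killing) and DMSO (no toxicity), and curves were fitted and classified.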
ATXN viability – Viability Counterscreen for Primary qHTS for Inhibitors of ATXN expression | S2 cells (HEK-293 line with an ATXN2-luciferase reporter) viability, CellTiter-Fluor protease fluorescence, 24 h | AID 651635, 2014 | hit rate 0.49% among 400,000 | Potency, µM (series often up to 56.7 µM), actives largely listed as cytotoxic; also: nearly all actives have a fitted effect of over 40% in size
RORg inh – qHTS for inhibitors of ROR gamma transcriptional activity; hit rate 5.4% among 310,000; Potency, µM (top dose mostly 53.6 µM), without a hit: at the highest dose activity change, negative = inhibition, usual class: inhibitors; AID 2551, 2010; Nuclear receptor ROR-gamma (Mus musculus), P51450; Drosophila S2 Gal4-RORgamma UAS-luciferase reporter, 20 h; also: % is scaled to controls: 0 for no effect and ±100 for the full control effect; nearly all actives have a fitted effect of over 60% in size
Target sequence (P51450 whole entry, looked up, the tested form may be a part): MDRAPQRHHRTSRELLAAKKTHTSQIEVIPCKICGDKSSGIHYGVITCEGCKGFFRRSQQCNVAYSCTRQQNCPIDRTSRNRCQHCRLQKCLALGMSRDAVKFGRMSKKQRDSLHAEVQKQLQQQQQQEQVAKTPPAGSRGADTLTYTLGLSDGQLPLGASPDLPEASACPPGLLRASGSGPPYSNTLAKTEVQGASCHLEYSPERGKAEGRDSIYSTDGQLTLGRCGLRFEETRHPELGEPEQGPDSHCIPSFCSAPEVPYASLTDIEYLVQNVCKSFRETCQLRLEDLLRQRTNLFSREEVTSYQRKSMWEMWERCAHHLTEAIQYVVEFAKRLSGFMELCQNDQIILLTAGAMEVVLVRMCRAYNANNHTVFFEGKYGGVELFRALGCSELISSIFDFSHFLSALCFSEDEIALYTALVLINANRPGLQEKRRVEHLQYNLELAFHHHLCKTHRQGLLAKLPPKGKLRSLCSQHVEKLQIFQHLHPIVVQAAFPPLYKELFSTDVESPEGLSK
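Drosophila S2 cells stably expressing Gal4-DBD/mouse RORγ fusion under metallothionein promoter plus UAS-luciferase; compound 1 h, then 700 uM CuSO4 induction for 20 h at ambient temperature; inhibition read as reduced luminescence.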
TGFb inhibitor – qHTS for Inhibitors of TGF-b; HepG2 CAGA-GFP TGF-b/SMAD3 reporter, GFP fluorescence, 18 h; TGF-beta stimulated, 500 pg/mL final; Potency, µM (highest dose often 46.1 µM), without a hit: top-dose activity, negative = inhibition, usual class: inhibitors; hit rate 1.2% among 410,000; also: % is scaled to controls: 0 for no effect and ±100 for the full control effect; nearly all actives have a fitted effect of over 65% in size
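Cell-based qHTS in HEPG2 carrying a CAGA-GFP Smad reporter; compounds added before 500 pg/mL final TGF-beta, 18 h incubation at 37 degrees C, GFP fluorescence quantified per cell by imaging cytometry.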
VP16 counter – VP16 counterscreen qHTS for inhibitors of ROR gamma transcriptional activity. Drosophila S2 Gal4-VP16 UAS-luciferase, luminescence, 20 h. Potency, µM (series often up to 53.6 µM), without a hit: at the top dose activity, negative = inhibition, actives largely listed as inhibitors. hit rate 3.5% among 310,000. AID 2546, 2010;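 also: Gal4-VP16 expression switched on by copper sulfate through the metallothionein promoter; % is scaled to controls: 0 for no effect and ±100 for the full control effect; nearly all actives have a fitted effect of over 50% in size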
The depositor's hits bear a star; i = inactive; ? = inconclusive; · = not tested or not shown; ! = not active in a repeat; [ ] = another dose, or the depositor's remark. Calls follow the shape of the dose curve; as a rule, active = well fitted curve in the direction sought with a large enough effect; inconclusive = small, poorly fitted or top-dose-only effect, or another doubt; inactive = no such curve, though single readings can be large; an effect the other way counts as inactive or inconclusive. Potency is read from the fitted curve at half-maximal effect.

SMILES | ATXN2 expr inh | HepG2 tox | ATXN viability | RORg inh | TGFb inhibitor | VP16 counter
COc1ccc(NC(=S)N2CCN(C(c3ccccc3)c3ccccc3)CC2)c(OC)c1 | -48% | 6% | i | 5µM* | -3% | ?
CCOc1ccc2nc(NC(=S)NCc3ccccc3)sc2c1 | -13% | -28% | i | 2.2µM* | -6% | 2.8µM*
c1nc(N2CCN(Cc3ccc4c(c3)OCO4)CC2)c2[nH]cnc2n1 | -1% | 3% | i | -15% | -1% | -6%
NC(=O)CSc1nc2cc3c(cc2c(=O)n1CCCCCC(=O)NCc1ccc2c(c1)OCO2)OCO3 | · | 1% | · | · | 12% | ·
COc1cccc2[nH]c3c(N4CCN(Cc5ccc6c(c5)OCO6)CC4)ncnc3c12 | · | · | · | 28% | · | -3%
COCCNC(=S)NN=C1CCCCCC1 | -1% | -19% | ? | 2µM* | -25% | 6.3µM*
CCCCCC(=O)O[C@]1(C(C)=O)CC[C@H]2[C@@H]3CCC4=CC(=O)CC[C@]4(C)[C@H]3CC[C@@]21C | 28µM*! | -37% | 35µM*! | ? | ? | -23%
FC(F)(F)c1ccc(NC(=S)NCc2ccccc2)cc1 | -24% | -46% | i | 4.5µM* | ? | ?
COc1ccc(N/N=C/c2c(C(=O)O)ccc3ccccc23)cc1 | · | -28% | ? | 1.4µM* | 2.2µM* | 4.5µM*
Cc1[nH]n2c(=O)cc(-c3ccccc3Cl)nc2c1-c1ccccc1 | -25% | -46% | i | · | ? | ·
Nc1nnnn1-c1ccccc1 | -6% | · | i | · | · | ·
COc1ccc2c(c1)c(/C=N/Nc1ccc(C(=O)O)cc1)c(C)n2C | · | -2% | i | ? | 23% | ?
Cc1occc1C(=O)NC1CCCc2ccccc21 (centres undefined) | 23% | -1% | i | 17% | ? | ?
CCOc1ccc(NC(=S)NCCN2CCN(Cc3ccccc3)CC2)cc1 | -17% | -38% | i | 11µM* | ? | ?
COc1ccccc1-c1nnc(SCC(=O)Nc2ccc(Cl)cc2Cl)o1 | 2% | 0% | i | 4% | 3% | -3%
Cc1ccccc1Cn1c2ccccc2c2cnn(CC(=O)NCC(C)c3ccccc3)c(=O)c21 (centres undefined) | 4% | 7% | i | · | 17% | ·
CC(C)(C)n1ncc2c(=O)n(Cc3ccc(C#N)cc3)cnc21 | · | -29% | · | · | -14% | ·
COc1ccc(C(=O)NNC(=S)NC2CCCCC2)cc1OC | 7% | 0% | i | 7.9µM* | 2% | ?
COc1cccc2oc(-c3ccc(O)cc3)cc(=O)c12 | · | · | · | -33% | · | ?
CN(C)c1ccc(/C=N/NC(=S)NCc2ccccc2)cc1 | 39% | 2% | i | 0.45µM* | 0% | 2.8µM*
COc1ccc(/C=N/NC(=O)c2ccncc2)cc1CSc1nc2ccccc2s1 | 23% | -12% | i | 7.1µM* | -20% | 6.3µM*
O=C1/C(=C\c2cccnc2)SC(=S)N1C1CCS(=O)(=O)C1 (centres undefined) | ? | -16% | ? | 6.3µM* | -14% | ?
O=C(CCc1ccccc1)NC1CC(=O)N(c2ccccc2)C1 (centres undefined) | · | -2% | · | · | -2% | ·
O=C(NC1CCN(C(=O)N2c3ccccc3Sc3ccccc32)CC1)c1ccccc1F | ? | -8% | ? | ? | ? | 3.5µM*
CS(=O)(=O)c1nc(-c2ccccc2)cc(-c2ccccc2)c1C#N | ? | 2% | · | 10µM* | -1% | ?
SMILES | ATXN2 expr inh | HepG2 tox | ATXN viability | RORg inh | TGFb inhibitor | VP16 counter
COc1ccc(-c2noc(CCC(=O)O)n2)cc1 | -8% | 7% | i | ? | -9% | ?
O=C(NCCCN1CCN(c2ccccc2F)CC1)c1ccc2nc(Cc3ccccc3)oc2c1 | · | -43% | · | · | ? | ·
CC1CCCN(CCCNC(=O)c2ccc3c(c2)N(Cc2ccccc2F)C(=O)c2ccccc2S3(=O)=O)C1 (centres undefined) | ? | 11µM*! | ? | -39% | ? | ?
Cc1nnc2n(Cc3ccccc3)c(=O)c3c4c(sc3n12)CN(Cc1ccccc1)CC4 | · | · | · | -22%[10 µM] | · | -5%
COc1cc2cc(CN(CCc3cccc(C)c3)C(=S)NCCCN3CCOCC3)c(=O)[nH]c2cc1OC | -26% | -34% | i | 7.1µM* | -20% | ?
COC(=O)c1cc(C(=O)c2ccc(Cl)cc2Cl)cn1C | 5% | 0% | i | ? | -7% | 10%
O=c1cc(-c2ccccc2Cl)oc2cc(O)cc(O)c12 | 40% | -18% | i | 6% | -21% | 4%
COc1ccc(C2CC(c3ccc(Cl)cc3Cl)Nc3nc(N)nn32)cc1 (centres undefined) | -3% | -24% | i | 5.6µM* | -24% | 4.5µM*
C#CC(=O)N(c1cc(OC)ccc1OC)C(C(=O)NC1CCCC1)c1cccs1 (centres undefined) | ? | -83% | 32µM* | 4.5µM* | ? | 7.1µM*
Cc1csc(SCC(=O)Nc2ccccc2C)n1 | -8% | -4% | ? | · | -7% | ·
CC(=O)N(C)c1ccc(NC(=O)/C=C/c2ccccc2Cl)cc1 | 50% | -15% | i | 1.1µM* | 4% | 18µM*
Cn1c(COc2ccccc2)nnc1SCc1nc2ccccc2[nH]1 | 9% | -4% | i | -5% | ? | -2%
C=C(CC(=O)OC)C[C@]1(CC(=O)OC)CC2(CC=C(C)C)C(=O)C(C(=O)c3ccccc3)=C(OC(=O)c3ccc(Br)cc3)C(CC=C(C)C)(C1)C2=O (some centres undefined) | · | · | · | -8%[10 µM] | · | -4%[10 µM]
O=C(Nc1ccc(C(=O)OCc2cc(=O)n3c4c(sc3n2)CCCC4)cc1)c1cccc(F)c1 | · | 3% | · | · | 1% | ·
Cc1ccc(C)c2sc(NC(=O)c3ccc(N4C(=O)CCC4=O)cc3)nc12 | -14% | -38% | i | 0.2µM* | 4% | -19%
CCNC(=S)N/N=C/c1cccs1 | -5% | -14% | i | 0.79µM* | -10% | 1.4µM*
COc1ccc(Oc2ncc3nc(-c4ccc(F)cc4)c(=O)n(Cc4cccs4)c3n2)cc1 | · | · | · | -20% | · | -4%
Cc1ccc(OCC(=O)NNC(=S)NC(=O)C(C)(C)C)c(Br)c1 | ? | -23% | i | 11µM* | ? | 4%
Cc1cc2cc(CNC(=S)Nc3ccc(OC(F)F)cc3)ccc2n1C | -12% | -27% | i | -27% | -15% | -4%
O=C(O)CCCC[P+](c1ccccc1)(c1ccccc1)c1ccccc1 | 10% | · | i | · | · | ·
COc1ccc(NC(=O)c2cc3ccccc3cc2OC)cc1 | 64% | -1% | i | ? | -4% | 0%
CCCSc1ncc(Cl)c(C(=O)Nc2sc(C(C)=O)c(C)c2C(=O)OCC)n1 | · | 12% | · | · | · | ·

Assay outcomes deposited in PubChem BioAssay by National Center for Advancing Translational Sciences (NCATS).
